# Only some compounds are listed: those with a hit (about 5.4% of all), similar ones and a draw of the others.
# A3G deaminase – inhibitors of human APOBEC3G DNA deaminase. inhibition, % at 20 µM. actives 0.28% (n = 330,000). recombinant A3G, ssDNA deamination FAM/TAMRA fluorescence. Q9HC16;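 active = inhibition of at least 40% at 20 µM, with no more than 30% in the related APOBEC3A deaminase screen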;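 note: plate controls were DMSO wells with A3G for no effect and wells lacking A3G enzyme for full effect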
# Target sequence (Q9HC16 whole entry, looked up): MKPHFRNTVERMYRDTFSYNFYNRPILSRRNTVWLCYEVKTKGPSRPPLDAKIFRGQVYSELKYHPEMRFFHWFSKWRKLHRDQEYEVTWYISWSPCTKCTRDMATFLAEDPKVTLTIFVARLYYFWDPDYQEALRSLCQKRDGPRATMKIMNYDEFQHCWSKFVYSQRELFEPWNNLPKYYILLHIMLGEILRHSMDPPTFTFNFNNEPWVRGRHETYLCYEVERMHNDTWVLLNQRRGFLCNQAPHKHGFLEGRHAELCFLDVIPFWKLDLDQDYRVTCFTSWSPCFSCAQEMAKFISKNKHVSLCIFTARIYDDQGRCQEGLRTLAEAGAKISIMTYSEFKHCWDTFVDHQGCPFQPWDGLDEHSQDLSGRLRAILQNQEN
# ALR inh – inhibitors of human sulfhydryl oxidase ALR | inhibition, % (test concentration not listed) | purified ALR, DTT oxidation, H2O2 HRP-luminol luminescence | actives 3.8% (n = 290,000) | AID 485317;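 active = mean replicate inhibition above about 79%, with every replicate also reaching it, limit read from the data; inconclusive = only one of the two criteria met; inactive = mean below limit and not every replicate reaching it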
# Target sequence (P55789 whole entry, looked up): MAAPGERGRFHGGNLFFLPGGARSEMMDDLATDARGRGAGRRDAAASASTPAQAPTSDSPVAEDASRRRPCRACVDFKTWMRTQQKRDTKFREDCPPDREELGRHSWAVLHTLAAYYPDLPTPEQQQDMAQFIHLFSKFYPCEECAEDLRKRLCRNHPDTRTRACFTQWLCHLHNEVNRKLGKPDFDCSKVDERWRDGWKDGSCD
# A3A deaminase – human APOBEC3A DNA deaminase inhibition | actives 0.41% (n = 330,000) | recombinant A3A, FAM/TAMRA ssDNA deamination fluorescence | P31941 | inhibition, % at 20 µM;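 active = at least 40% inhibition at 20 µM here, with at most 30% in a related deaminase screen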;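 note: plate controls were A3A with DMSO for no effect and wells lacking A3A enzyme for full effect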
# aDG glyco act – increases alpha dystroglycan glycosylation; activation, % at 10 µM; actives 0.22% (n = 360,000); Pro5-aDG cells, alpha-DG glycosylation AlphaScreen (IIH6); 0% Pro5, 100% B10-LARGE cell signal;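 active = activation of at least 8% versus controls, or a plate z-score of at least 8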;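 note: Pro5 are CHO cells carrying HIG-tagged alpha-DG that lacks glycosylation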
# rCAG binder – binds r(CAG) RNA repeats. r(CAG) RNA repeat, TO-PRO-1 dye displacement fluorescence. inhibition, % at 3 µM. actives 1.3% (n = 370,000);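 active = inhibition above the plate cutoff, the mean of all test compounds on that plate plus 3 SD, cut at about 35% in these data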;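 note: 0% = DMSO alone and 100% = 100 µM mitoxantrone as full dye displacement; higher means more dye released from RNA so lower well fluorescence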
# PHOSPHO1 inh – inhibitors of human PHOSPHO1 phosphatase. recombinant PHOSPHO1, absorbance phosphatase assay. inhibition, % at 13.3 µM. actives 1.1% (n = 290,000); in the data active = inhibition above about 60%
# rCAG bind conf – r(CAG) RNA repeat binding, confirmation | shares compounds with rCAG binder | TO-PRO-1 dye displacement fluorescence | inhibition, % at 3 µM | actives 70% (n = 4,300);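 active = inhibition above a per-plate cutoff, the mean inhibition of sample wells plus 3 SD, cut at about 35% in these data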;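 note: loss of TO-PRO-1 fluorescence as compound displaces dye from 1x1 AA loop RNA; 0% = DMSO only wells and 100% = 100 µM mitoxantrone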
# DNA CAG counter – counter-screen for rCAG RNA binders: DNA CAG dye complex inhibitors; actives 94% (n = 4,300); inhibition, % at 3 µM; shares compounds with rCAG binder; d(CAG) DNA oligo TO-PRO-1 dye displacement, fluorescence;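 active = inhibition above its plate's cutoff, the mean test-well inhibition plus 3 SD, cut at about 4.8% in these data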;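 note: 0% = DNA dye mix with DMSO and 100% = 100 µM mitoxantrone; hits displace the dye from DNA and so lower well fluorescence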
# Starred values were filed as active, the others as inactive; ? = inconclusive; . = not tested or not shown.
SMILES,A3G deaminase,ALR inh,A3A deaminase,aDG glyco act,rCAG binder,PHOSPHO1 inh,rCAG bind conf,DNA CAG counter
O=C(Nc1nc2ccc(SC(F)F)cc2s1)c1ccc(NS(=O)(=O)c2ccc(F)c(F)c2)cc1,-5.3,98.6*,-4.7,-0.1,62.4*,6.5,83.5*,65.9*
COCCNC(=S)N(C)[C@H]1C[C@H]2c3[nH]c4cccc(-c5ccccc5)c4c3CCN2C(=O)[C@H]1[C@H](C)O,.,.,.,.,5.2,.,.,.
O=C(Cn1nnc(N2CCOCC2)n1)NN=Cc1ccccc1Cl,.,.,.,.,2.1,.,.,.
O=C(COc1ccccc1C(=O)O)Nc1nc2ccc([N+](=O)[O-])cc2s1,-5.7,-2.5,-6.8,-0.2,40.2*,29.0,37.3*,12.2*
CN1CCc2cc(O)c(O)cc2C(c2ccccc2)C1 (configuration not stated),-7.9,.,-4.0,0.1,2.3,.,.,.
O=C(Nc1cc(S(=O)(=O)N2CCOCC2)ccc1O)c1ccc2c(c1)S(=O)(=O)c1ccccc1C2=O,21.2,.,-6.2,-0.3,42.5*,33.9,68.7*,30.7*
Cc1ccc(S(=O)(=O)N2CCCc3nc(-c4ccccc4)ccc32)cc1,.,.,.,.,2.8,.,.,.
CNCC(O)COc1ccccc1 (configuration not stated),2.3,-14.0,1.9,1.6,3.1,-0.1,.,.
CC(=O)N1CCN(C2=NC(=O)/C(=C\c3cccs3)S2)CC1,-8.0,-19.1,-4.6,-0.1,-2.0,40.8,.,.
CC(=O)c1cc(NC(=O)c2cccc(C(F)(F)F)c2)c(=O)oc1/C=C/N(C)C,-5.8,-1.0,-1.9,0.1,0.1,52.3,.,.
CN1C(=O)NC(c2ccccc2)C2=C1CN(c1cccc(C(F)(F)F)c1)C2=O (configuration not stated),-1.4,-3.1,0.9,0.0,48.7*,-2.7,2.9,-0.1
N=C1/C(=C\c2ccc(OC(=O)c3ccccc3Cl)cc2)C(=O)N=C2SC(N3CCOCC3)=NN12,-4.4,7.4,-2.3,-0.3,37.0*,43.5,63.2*,26.5*
CC1=NN(c2ccccc2C(=O)O)C(=O)C1N=Nc1ccccc1 (configuration not stated),-4.1,.,-4.2,0.1,44.1*,49.6,40.0*,10.4*
COc1cccc(-c2nc(SCC(=O)Nc3nc(-c4ccccc4)c(C)s3)[nH]c(=O)c2C#N)c1,-1.7,98.6*,-1.5,0.4,69.9*,-5.9,91.5*,75.5*
Cc1cc2c(c(=O)o1)[C@@]1(C(=O)N(c3ccccc3)c3ccccc31)C1=C(CCCC1=O)O2,.,.,.,.,2.6,.,.,.
O=C(Cc1ccccc1F)NNC(=O)c1cccs1,-6.3,-0.6,1.5,-0.1,1.3,.,.,.
Cc1ccc(NC(=O)c2cccc(Oc3ccc([N+](=O)[O-])cc3)c2)c(C(=O)O)c1,-6.6,97.4*,-9.4,-0.1,85.1*,29.0,74.4*,38.2*
O=C(O)c1ccc(NC(=O)c2cn(-c3ccccc3)nc2-c2ccc(F)cc2)cc1,-2.9,7.9,0.2,-0.2,30.4,-3.9,.,.
Cc1ccc(S(=O)(=O)N2[C@@H](c3ccc(Cl)cc3)C(C(=O)O)=CC[C@H]2c2cccs2)cc1,1.6,7.6,0.2,-0.2,67.2*,.,54.0*,16.6*
CCOC(=O)N1CCc2c(sc(NC(=O)c3ccc(S(=O)(=O)N4CCCC4)cc3)c2C#N)C1,-17.7,59.4,-5.4,-0.2,83.9*,4.9,57.2*,18.7*
Cc1ccc(C)c(/C=C/C(=O)c2ccccc(=O)c2O)c1,.,96.7*,.,-0.1,38.9*,6.2,22.8,10.3*
c1ccc(-c2ccccc2C2Cc3nnccc3CN2)cc1 (configuration not stated),.,.,.,.,9.2,.,.,.
O=C(COC(=O)c1ccc(O)cc1)Nc1cccc(S(=O)(=O)NC2=NCCCCC2)c1,2.3,-6.2,-4.6,0.1,-0.6,11.9,.,.
COc1cc([C@@H]2CC=C(C(=O)O)[C@H](c3ccc(Cl)cc3)N2S(=O)(=O)c2ccc(C)cc2)cc(OC)c1OC,-5.8,4.8,-1.0,0.0,35.3*,.,34.2,7.6*
C[C@H](O)[C@@H]1CN2CCc3c([nH]c4c(-c5ccccc5)cccc34)[C@@H]2C[C@@H]1N(C)C(=S)NCCc1ccccc1,.,.,.,.,10.3,.,.,.
SMILES,A3G deaminase,ALR inh,A3A deaminase,aDG glyco act,rCAG binder,PHOSPHO1 inh,rCAG bind conf,DNA CAG counter
CCN(c1cc(C)cc(C)c1)S(=O)(=O)c1nnc(NC(=O)c2ccco2)s1,4.2,-10.1,5.6,-0.2,38.6*,46.9,38.1*,10.5*
COc1ccc([N+](=O)[O-])cc1-c1[nH]c(-c2ccc(C(=O)O)cc2)nc1-c1ccccc1,-9.7,98.0*,-4.1,-0.1,54.8*,44.4,48.3*,15.8*
COc1ccc2nc(N3C(=O)C(O)=C(C(=O)c4ccco4)C3c3ccc(C)o3)sc2c1 (configuration not stated),-12.8,.,-2.6,0.2,53.8*,.,59.1*,18.9*
COc1ccc(CN2C(=O)CCCC2(C)c2nnnn2-c2ccc3c(c2)OCCO3)cc1 (configuration not stated),.,.,.,.,5.0,.,.,.
O=C(Nc1cc(Br)ccc1O)c1cc(-c2ccco2)on1,.,.,.,0.0,42.5*,23.9,42.0*,19.1*
COc1cccc(C(=O)N2CCC(Oc3cccnc3)CC2)c1,.,.,.,.,1.4,.,.,.
CC(=O)c1cc(-c2cc(C(F)(F)F)cc(C(F)(F)F)c2)c(=O)n2c1CCC2,.,.,.,.,-2.3,.,.,.
CCc1cc(C(=O)NNC(=S)NC2CCCCC2)cs1,-9.2,16.2,-4.9,0.2,4.0,-102.1,.,.
O=c1cc(-c2ccc(O)c(-c3c(O)cc(O)c4c(=O)cc(-c5ccc(O)cc5)oc34)c2)oc2cc(O)cc(O)c12,-8.3,.,0.7,-0.4,92.3*,3.5,78.7*,52.8*
Nc1ccn([C@@H]2O[C@H](C(=O)N[C@H](Cc3ccccc3)C(=O)Nc3ccc4scnc4c3)[C@@H](O)[C@H]2O)c(=O)n1,.,.,.,.,4.3,.,.,.
Cc1[nH]n2c(=O)cc(-c3ccc([N+](=O)[O-])cc3)nc2c1-c1ccccc1,-1.1,89.3*,-0.9,0.0,91.3*,.,86.7*,63.5*
COc1ccc(Cl)cc1-n1c(=S)sc2c(=O)[nH]c(SCC(=O)NCC3CCCO3)nc21 (configuration not stated),-5.0,.,0.1,0.2,41.1*,32.7,30.9,6.6*
CC(C)(C)N(Cc1cn(Cc2ccccc2)nn1)S(=O)(=O)c1ccc(N2CCCCC2)cc1Br,.,.,.,.,4.5,.,.,.
CN(C)S(=O)(=O)c1cccc(NC(=S)NCc2ccco2)c1,-5.3,-2.1,-2.9,-0.3,2.5,-67.2,.,.
Cc1ccccc1S(=O)(=O)NC(=O)C1(C)CCN1C(=O)CC(c1ccccc1)c1ccccc1 (configuration not stated),.,.,.,0.3,47.4*,.,33.4,7.0*

# High-throughput results: PubChem BioAssay, several laboratories
